Lassa entry inh: inhibitors of Lassa virus binding or cell entry | hit rate 1.2% among 300,000 | AID 540256 | Lassa virus pseudotype entry inhibition, cell reporter | Potency, µM (doses to about 37.9 µM), for the others: top-dose activity change, negative = inhibition, most hits filed as inhibitors; calls by dose curve; tested in HEK293 cells; further: potency means the concentration at half of the fitted maximal effect; nearly all actives have a fitted effect of over 50% in size
Pf growth 96h: P. falciparum growth inhibition at 96 hour, primary screen for plastid delayed-death inhibitors. AID 504834. hit rate 6.9% among 320,000. Potency, µM (highest dose often 28.7 µM), for inactives: at the top dose activity change, negative = inhibition, actives largely listed as inhibitors. P. falciparum luciferase reporter growth, 96 h; further: potency means the concentration at half of the fitted maximal effect
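Parasite growth measured via integrated firefly luciferase reporter in P. falciparum. Infected erythrocytes at 2% hematocrit, 0.05% parasitemia final were treated 96 hours at 37 C under 5% CO2, and luminescence was read.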
MARV entry inh: Marburg virus entry inhibition | hit rate 1.8% among 300,000 | Potency, µM (titrated, usually from 37.8 µM), inactives show at the top dose activity change, negative = inhibition, hits mostly inhibitors | Marburg virus pseudotyped entry inhibition, cell reporter; calls by dose curve; tested in HEK293 cells; further: potency means the concentration at half of the fitted maximal effect
Pf growth 48h: inhibits P. falciparum growth in the first generation, 48 h. P. falciparum luciferase growth in erythrocytes, 48 h. Potency, µM (series often up to 28.7 µM), without a hit: at the highest dose activity change, negative = inhibition, usual class: inhibitors. hit rate 5.9% among 310,000; further: potency means the concentration at half of the fitted maximal effect
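Luciferase-expressing P. falciparum in infected erythrocytes (2% hematocrit, 0.1% parasitemia final) in RPMI 1640/0.5% Albumax were exposed to compound for 48 hours at 37 C, 5% CO2; growth read as luminescence.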
HCV inh: inhibitors of hepatitis C virus infection. AID 651820. hit rate 3.4% among 340,000. Huh7.5.1 HCVcc-Cre infection, luciferase reporter, 44 h. Potency, µM (series often up to 41.8 µM), for the others: at the highest dose activity change, negative = inhibition, actives largely listed as inhibitors; further: potency means the concentration at half of the fitted maximal effect
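Infectious HCVcc-Cre (~0.5 moi) was added to cells just after compound, with cells seeded 4 h earlier at 1,000 per well. Luciferase activity after 44 h culture reported infection; substrate was incubated 15 min at room temperature before reading.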
HCMV antiviral: blocks human cytomegalovirus replication | hit rate 4.5% among 410,000 | HFF cells, HCMV-luciferase reporter, 72 h; hits give low values | AID 1259415 | activity change, negative = inhibition, % at 57.5 µM; in the data active means activity change below about -60%; inconclusive means no clear call, values can overlap the other calls; inactive means above about -39%
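HFF cells seeded 16 h at 37C, treated with compounds, infected with luciferase-reporter HCMV at MOI 1 PFU/cell; luciferase read at 72 h post infection, normalized to buffer-only and Salinomycin controls.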
* = called active by the depositor; [ ] = dose if it differs, or a comment. Most compounds without a hit are left out; they make up all but 14% or so of the library. Unless noted, the call rests on the fitted dose curve; in most records, active means well fitted inhibition curve with a large enough effect; inconclusive means small, poorly fitted or top-dose-only effect, or another doubt; inactive means no such curve, though single readings can be large or run the other way. On the % scale 0 is the no-effect control and ±100 the full control effect.

Cc1ccc(S(=O)(=O)N2CC3CCCC2C3)cc1 (stereo not drawn) was read as Lassa entry inh -1%, Pf growth 96h -33%, MARV entry inh 2%[14.2 µM], Pf growth 48h 1.7µM*, HCV inh 13% and HCMV antiviral 0.
Screening CC1CCCCN1S(=O)(=O)c1ccc(C(=O)Nc2nnc(-c3ccncc3)o2)cc1 (stereo not drawn) returned Lassa entry inh inconclusive, Pf growth 96h inconclusive, MARV entry inh inconclusive, Pf growth 48h inconclusive, HCV inh -18% and HCMV antiviral -71*.
`CC1(C)Cc2c(c(N3CCOCC3)nc3snc(Br)c23)CO1` gave Lassa entry inh -17%, Pf growth 96h 0.66µM*, MARV entry inh -12%, Pf growth 48h 0.52µM*, HCV inh inconclusive and HCMV antiviral 24.
Screening CCC1CN(C(=O)N2CCC(C(=O)NCc3cc(OC)ccc3OC)CC2)c2ccccc2O1 (stereo not drawn) returned Lassa entry inh -4%[46.1 µM] and HCMV antiviral 44.
Screening CCCCn1nc(NC(=O)CC(C)C)c2cc3cc(OC)ccc3nc21 returned Lassa entry inh 4%[46.1 µM], Pf growth 96h inconclusive, MARV entry inh 24%[46.1 µM], Pf growth 48h inconclusive, HCV inh inconclusive and HCMV antiviral -26.
`CCCNC(=O)OC[C@H]1O[C@H](CCO/N=C/c2ccc(C(=O)N3[C@H](c4ccc(C)cc4)[C@@H](C)CC[C@H]3C(=O)OC)cc2)C=C[C@@H]1Oc1ccc(OC)cc1` gave Lassa entry inh inconclusive, Pf growth 96h 2.1µM*, MARV entry inh -28%[14.2 µM], Pf growth 48h inconclusive and HCV inh 2%[8.37 µM].
Screening Clc1ccc(C(Cn2ccnc2)OCc2c(Cl)cccc2Cl)c(Cl)c1 (stereo not drawn) returned Pf growth 96h 2.9µM*, Pf growth 48h 2.3µM*, HCV inh -17% and HCMV antiviral -64*.
`Cc1nc2c(c(C)nn2-c2ccccc2)c(C)c1CCC(=O)Nc1ccc(CN2CCCC2)cc1` gave Lassa entry inh inconclusive, Pf growth 96h 2.1µM*, MARV entry inh 10µM*, Pf growth 48h inconclusive, HCV inh inconclusive and HCMV antiviral -64*.
Screening CC1(C)CC2CC(C)(CN2S(=O)(=O)c2ccc(C(=O)Nc3ccc(Cl)c(S(=O)(=O)N4CCOCC4)c3)cc2)C1 (stereo not drawn) returned Lassa entry inh inconclusive, Pf growth 96h inconclusive, MARV entry inh 3.5µM*, Pf growth 48h 9.3µM*, HCV inh inconclusive and HCMV antiviral -98*.
Screening COc1ccc(N2CC(NC(=O)Cc3cccs3)CC2=O)cc1 (stereo not drawn) returned Lassa entry inh -5%[46.1 µM] and HCMV antiviral 46.
For CCc1ccc(-c2cn(-c3nc(C)cc(C)n3)c(=N)o2)cc1 the results were Lassa entry inh 16µM*, Pf growth 96h 10µM*, MARV entry inh inconclusive, Pf growth 48h inconclusive, HCV inh 22µM* and HCMV antiviral -101*.
C=CCOc1ccccc1CNc1ccc2[nH]c(=O)[nH]c2c1 was read as Lassa entry inh -10%, Pf growth 96h -3%, MARV entry inh 16%[46.1 µM], Pf growth 48h 0%, HCV inh inconclusive and HCMV antiviral -31.
`O=C(C=P(c1ccccc1)(c1ccccc1)c1ccccc1)c1ccccc1-c1ccccc1C(=O)C=P(c1ccccc1)(c1ccccc1)c1ccccc1` gave Lassa entry inh 2.2µM*, MARV entry inh inconclusive, HCV inh inconclusive and HCMV antiviral -98*.
For O=C1/C(=C/c2ccco2)SC(=S)N1CC1CCCO1 (stereo not drawn) the results were Lassa entry inh -1%, Pf growth 96h 16%, MARV entry inh 0%[14.2 µM], Pf growth 48h -3%, HCV inh -16% and HCMV antiviral inconclusive.
For COCCCNC(=O)c1ccc(-n2c(-c3ccccc3)cc3c2CCCCC3)cc1 the results were Lassa entry inh -22%[46.1 µM] and HCMV antiviral inconclusive.
`CCN1CCc2c(sc(NC(=O)CN3C(=O)c4ccccc4C3=O)c2C(N)=O)C1` gave Lassa entry inh 11%, Pf growth 96h 97%, MARV entry inh -1%, Pf growth 48h -29%, HCV inh -1% and HCMV antiviral -6.
`O=C(NCCc1csc(-c2cccc(F)c2)n1)c1ccccc1C(F)(F)F` gave Lassa entry inh -12%[46.1 µM] and HCMV antiviral inconclusive.
For CCOc1ccc(NC(=O)Cc2ccc(-n3c(C)nc4cccnc43)cc2)cc1 the results were Lassa entry inh 2%[46.1 µM] and HCMV antiviral inconclusive.
For Nc1nc(N)c2ncn(C3C=CC(CO)C3)c2n1 (stereo not drawn) the results were HCMV antiviral 7.
For COC(=O)C1=C(c2ccccc2OCc2ccccc2)C[C@@H]2CC[C@H]1N2C(=O)NCCN1CCOCC1 the results were Pf growth 96h 4.7µM*, Pf growth 48h inconclusive, HCV inh 11% and HCMV antiviral -9.
COCCNCc1ccccc1 was read as Lassa entry inh 27%, MARV entry inh 12%, Pf growth 48h 18%, HCV inh 11% and HCMV antiviral 7.
For COc1cc2c(cc1OC)C(C(=O)Nc1ccc3c(c1)OCCO3)C1c3ccccc3CCN1C2=O (stereo not drawn) the results were Lassa entry inh -19%, Pf growth 96h 9.3µM*, MARV entry inh 1%, Pf growth 48h -9%, HCV inh -5% and HCMV antiviral -19.
For CC(=O)c1cccc(NC(=O)CN2C(=O)COc3ccc(S(=O)(=O)N4CCOCC4)cc32)c1 the results were Pf growth 96h 12µM*, Pf growth 48h inconclusive, HCV inh inconclusive and HCMV antiviral -22.
CCC(C(=O)OCC(=O)NC1CCS(=O)(=O)C1)c1ccccc1 (stereo not drawn) was read as Lassa entry inh 4%, Pf growth 96h 2%, MARV entry inh -4%, Pf growth 48h -16%, HCV inh 21% and HCMV antiviral 13.
Screening CCCCn1c2ccc(F)cc2c2nnc(SCCN3CCOCC3)nc21 returned Lassa entry inh -15%, Pf growth 96h 2.6µM*, MARV entry inh inconclusive, Pf growth 48h inconclusive, HCV inh inconclusive and HCMV antiviral inconclusive.
For CC1=NOC2(C1)N(C)c1ccccc1C2(C)C (stereo not drawn) the results were Lassa entry inh 6%, Pf growth 96h 0%, MARV entry inh 1%, Pf growth 48h 39%, HCV inh 7% and HCMV antiviral 5.
`CNc1c([N+](=O)[O-])cnn1-c1ccc(C)cc1` gave Lassa entry inh 4%, Pf growth 96h inconclusive, MARV entry inh 0%, Pf growth 48h 3.3µM*, HCV inh -11% and HCMV antiviral -28.
CCN(CCCNC(=O)c1ccc(Sc2ccc(F)cc2)c(NC(C)=O)c1)c1ccccc1 was read as Lassa entry inh -17%[46.1 µM] and HCMV antiviral 34.
Screening CCn1c2ccccc2c2cc(C3C(C#N)=C(N)OC4=C3C(=O)CC(C)(C)C4)ccc21 (stereo not drawn) returned Pf growth 96h 136%, MARV entry inh -2% and Pf growth 48h 28%.
Cc1ccc(Cn2nc3c4cc(F)ccc4n(Cc4ccc(F)cc4)cc-3c2=O)cc1 was read as Pf growth 96h 1%, Pf growth 48h 33%, HCV inh 9% and HCMV antiviral 6.
Screening Cc1cc(NO)c(C(C)C)cc1N=O returned Lassa entry inh 15%, Pf growth 96h 3%, MARV entry inh -27%, Pf growth 48h -11%, HCV inh inconclusive and HCMV antiviral -65*.

Screening results as filed in PubChem BioAssay.
